Compound activity as filed in PubChem.
SW480 rerep – inducers of DNA re-replication in SW480 colon cancer cells; SW480 DNA re-replication, Hoechst DNA content imaging, 48 h; Potency, µM (series often up to 46.1 µM), for inactives: at the highest dose re-replication activation, actives largely listed as activators; hit rate 1.8% among 340,000; AID 624297; also: % of control where 0% means no effect; nearly all actives have a fitted effect of over 55% in size
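Cells (250 per well) received 23 nL compound or DMSO by pin tool and were kept 48 hr at 37 C, 5% CO2. Nuclei were then stained with Hoechst for 40 min and scanned for DNA content.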
MCF10A rerep – induces DNA re-replication in MCF 10a normal breast cells; MCF 10A DNA re-replication, Hoechst nuclear intensity, 48 h; Potency, µM (top dose mostly 46.1 µM), for the others: top-dose activity, positive = re-replication, actives largely listed as activators; hit rate 2.9% among 350,000; AID 624296; also: % of control where 0% means no effect; nearly all actives have a fitted effect of over 50% in size
HT1080-NT tox – kills 2HG-producing HT-1080-NT fibrosarcoma cells; HT-1080-NT fibrosarcoma viability, CellTiter-Glo ATP luminescence, 48 h; Potency, µM (titrated, usually from 46.1 µM), without a hit: at the highest dose activity, negative = less viability, usual class: cytotoxic; hit rate 1.6% among 360,000;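 also: NT is the 2HG producing partner of a matched IDH1 knockdown line; 0% = DMSO-treated cells and -100% = media-only wells without cells; nearly all actives have a fitted effect of over 55% in size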
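A 48-hour cytotoxicity screen used HT-1080-NT cells plated 2 hours before compound delivery. ATP-based CellTiter-Glo luminescence measured viability, normalized to DMSO and no-cell controls.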
KB-V1 MDR tox – KB-V1 MDR subline cytotoxicity; Potency, µM (doses to about 46.1 µM), most hits filed as cytotoxic; hit rate 3.4% among 400,000; AID 1347076; KB-V1 MDR cells viability, CellTiter-Glo, 72 h; also: % is scaled to controls: 0 for no effect and ±100 for the full control effect; nearly all actives have a fitted effect of over 60% in size
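Potencies derive from concentration-effect curves fitted to normalized luminescence (CellTiter-Glo) of KB-V1 cells treated for 72 h at 37 degrees C in phenol-red-free DMEM containing 10% FBS.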
HT1080 IDH1KD tx – kills HT-1080 cells with IDH1 knockdown; HT-1080 IDH1 knockdown viability, ATP luminescence, 48 h; AID 686971; hit rate 2% among 360,000; Potency, µM (doses to about 46.1 µM), without a hit: top-dose activity, negative = toxicity, hits mostly cytotoxic;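 also: 0% = DMSO wells and -100% = cell-free medium wells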
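Cytotoxicity counter-line: IDH1KD HT-1080, 48 h, CellTiter-Glo. Curves classed by r2, magnitude and activity.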
KB-3-1 cytotox – KB-3-1 parental cell cytotoxicity. hit rate 1.4% among 400,000. KB-3-1 viability, CellTiter-Glo ATP luminescence, 72 h. Potency, µM (highest dose often 46.1 µM), usual class: cytotoxic. AID 1347075; also: % is scaled to controls: 0 for no effect and ±100 for the full control effect; nearly all actives have a fitted effect of over 60% in size
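Parental KB-3-1 adenocarcinoma cells in phenol-red-free DMEM with 10% FBS were pin-treated with compounds at several concentrations, incubated 72 h at 37 °C, and viability read by CellTiter-Glo luminescence; concentration-effect curves were fitted after normalization.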
The depositor's hits bear a star; i = inactive; ? = inconclusive; · = no result given; [ ] = remark or other dose. Shown are actives, neighbours in structure and some others; about 7.9% of the full set was active somewhere. Calls follow the shape of the dose curve; as a rule, active = well fitted curve in the direction sought with a large enough effect; inconclusive = small, poorly fitted or top-dose-only effect, or another doubt; inactive = no such curve, though single readings can be large; an effect the other way counts as inactive or inconclusive. Potency is read from the fitted curve at half-maximal effect.

SMILES	SW480 rerep	MCF10A rerep	HT1080-NT tox	KB-V1 MDR tox	HT1080 IDH1KD tx	KB-3-1 cytotox
CCS(=O)(=O)n1nc(-c2ccco2)nc1NCc1ccc(C(C)C)cc1	·	·	·	?	·	i
Cc1ccc2sc(N(CCCN(C)C)C(=O)c3ccc(S(=O)(=O)N4CCCCCC4)cc3)nc2c1C	-1.3%	?	?	i	?	?
Cc1cccc(N2CCN(C(=O)CCCSc3nc4ccccc4[nH]3)CC2)c1C	3.5%	-5.6%	?	5.8µM*	?	i
Cc1cccc2cc(CN(Cc3ccccc3)C(=O)c3cccc(F)c3)c(Cl)nc12	3.66µM*	?	-26.0%	18.4µM*	-2.4%	i
Clc1ccc(-c2nc(NCCN3CCOCC3)c3ccccc3n2)cc1	?	?	?	4.11µM*	?	i
COc1ccc(CCN2C(=O)NC(NC(=O)CCc3ccccc3)(C(F)(F)F)C2=O)cc1OC (configuration not stated)	1.8%	-0.5%	6.3%	20.6µM*	0.9%	i
Cc1nc2ccc(S(=O)(=O)Nc3ccccc3C)cc2s1	?	?	?	18.4µM*	?	?
CCC(Oc1ccccc1)C(=O)Nc1ccccc1C(=O)N1CCCCC1 (configuration not stated)	-4.5%	11.9%	-5.1%	11.6µM*	-7.7%	i
COCCNc1oc(/C=C/c2cccs2)nc1S(=O)(=O)c1ccccc1	·	·	0.3%	?	-3.0%	i
O=C(Nc1cccc(Cl)c1)c1ccccc1	-58.2%	-6.6%	7.7%	i	12.9%	i
CCOC(=O)[C@]12Cc3c(cc(OC)c(OC)c3OC)[C@H]1N(C1CCCCC1)C(=O)c1cc(OC)ccc12	·	·	11.6µM*	4.61µM*	11.6µM*	3.26µM*
CCc1oc2ccccc2c1C(=O)c1cc(I)c(O)c(I)c1	7.9%	3.76µM*	·	·	·	·
NS(=O)(=O)c1ccc(CCNC(=O)c2nc(SCc3ccccc3F)ncc2Cl)cc1	·	·	·	i	·	i
Nc1sc(Cc2ccccc2)cc1C(=O)NC1CCCCC1	·	·	-10.9%	?	-15.0%	?
CCN(Cc1ccc2c(c1)OCCO2)S(=O)(=O)c1ccc(NC(C)=O)cc1	20.8%	10.7%	-5.5%[9.24 µM]	?	-1.3%	i
C[n+]1c2n(c3ccccc31)N=C(c1cc(C(C)(C)C)c(O)c(C(C)(C)C)c1)CS2	?	16.4µM*	23.1µM*	i	7.31µM*	4.11µM*
Cc1cc(C)n2nc(C(=O)N/N=C/c3c4ccccc4cc4ccccc34)nc2n1	?	8.2µM*	?	?	?	i
Cc1ccc(C)c(N(C)S(=O)(=O)c2ccc3[nH]cc(C(=O)NC4CCCC4)c(=O)c3c2)c1	·	·	·	i	·	i
COc1ccc(CC(=O)Nc2cccc(-c3nnc(-c4ccc(C)cc4)o3)c2)cc1OC	-2.4%	?	?	4.11µM*	?	i
CCc1ccccc1NC(=O)CNC(=O)c1cccc(S(=O)(=O)N2CCN(Cc3ccccc3)CC2)c1	5.4%	7.7%	-2.0%	16.4µM*	-0.3%	?
CN(Cc1c(C(=O)N/N=C/c2cccc(O)c2)nnn1-c1nonc1N)C1CCCCC1	5.8%	-0.5%	0.0%	?	0.0%	i
O=C(OCc1cc(=O)n2nc(C3CCCCC3)sc2n1)c1ccccc1Cl	·	·	·	i	·	i
Cc1ccc(CN(C(=O)COc2ccccc2Cl)c2ccccn2)o1	·	·	·	i	·	i
COc1cc(SC)ccc1C(=O)NCCOc1ccc(C)c(C)c1	-1.4%	5.4%	-7.7%	16.4µM*	-8.9%	i
COc1ccc(-c2csc(NC(=O)c3c(C)noc3C)n2)cc1F	-10.0%	16.5%	1.6%	i	-12.6%	i
SMILES	SW480 rerep	MCF10A rerep	HT1080-NT tox	KB-V1 MDR tox	HT1080 IDH1KD tx	KB-3-1 cytotox
O=C(Cc1c(F)cccc1Cl)Nc1ccon1	1.3%	-0.7%	3.9%	i	-4.0%	i
O=C(O)C1=CC(=C(c2ccc(O)c(C(=O)O)c2)c2ccc(O)c(C(=O)O)c2)C=CC1=O	·	·	1.8%	·	7.1%	·
Cc1ccc(C)c(S(=O)(=O)Nc2ccc3scnc3c2)c1	?	?	?	i	11.6µM*	i
Oc1ccc(Br)cc1-c1cc(-c2ccccc2Cl)[nH]n1	5.17µM*	25.1%	?	?	-17.3%	?
O=C(CCc1ccccc1)NNC(=S)NC(=O)c1ccccc1	3.66µM*	3.26µM*	?	?	11.2µM*	i
O=C(N/N=C/c1cccnc1)c1cccc(Cl)c1	-13.6%	-3.8%	15.2%	?	21.5%	i
Nc1[nH]c(=S)[nH]c(=O)c1N=O	·	·	·	i	·	?
O=C1NC[C@@H](CCCCN2C[C@H](Cc3ccc(O)cc3)N(CCc3ccccc3)C(=O)C2=O)N(Cc2ccccc2)C1=O	·	·	20.9%	i	25.2%	?
C[C@@H]1CN([C@H](C)CO)S(=O)(=O)c2ccc(Br)cc2O[C@@H]1CN(C)Cc1ccc(-c2ccccc2)cc1	·	·	18.4µM*	i	16.4µM*	i
COc1ccc(NC(=O)CN(C)C(=O)Cc2n[nH]c(=O)c3ccccc23)cc1	23.1µM*	13.8%	-15.0%	i	-6.5%	i
COc1ccc(-c2c(C)c3ccc(O)c(CN4CCOCC4)c3oc2=O)cc1OC	·	·	·	i	·	i
O=C(NNc1ccccc1)c1ccccc1	-3.3%	?	?	?	-17.5%	i
COc1ccc(-n2c(=O)c3c(c4cc(OC)ccc4n3C)n(C)c2=O)cc1	·	·	·	i	·	i
CCN1CCN(Cc2ccc(NC(=O)c3cc(NC(=O)c4cc(-c5ccc(OC)cc5)n[nH]4)cc(OC)c3)cc2C(F)(F)F)CC1	28.2%	8.9%	?	16.4µM*	?	i
CN(C)CCCN1C(=O)c2cccc3c(Br)ccc(c23)C1=O	?	7.31µM*	-7.2%	?	-17.2%	?
O=C(CNC(=O)c1ccccc1)OCc1cc(=O)n2nc(C3CC3)sc2n1	·	·	·	i	·	i
Clc1ccc(-c2nc3ccncc3[nH]2)cc1	-12.7%	1.9%	?	18.4µM*	?	?
CC(C)OC(=O)CSc1nnc(-c2ccccn2)n1-c1ccccc1	-6.7%	2.4%	11.1%	i	-0.2%	i
Cc1occc1C(=O)NNC(=O)COc1ccc(Br)cc1Br	1.0%	4.3%	-0.7%	14.6µM*	-9.5%	i
Cc1cccc(-n2ncc3c(N)ncnc32)c1	1.0%	-1.5%	-2.4%	8.2µM*	-6.6%	?
COc1ccc(-c2nn3c(=O)cc(CN4CCN(C(=O)Nc5ccc(C)c(Cl)c5)CC4)nc3s2)cc1	·	·	·	i	·	i
N=c1ccn(Cc2ccc(Cl)cc2)cc1	10.1%	5.7%	-17.5%	i	-23.2%	4.61µM*
